Laboratory results published in PubChem BioAssay (NCATS).
Inconclusive results are not listed. A call without a number means that no potency is given here. Active and inactive are the calls of the source. The call rests on the fitted dose curve; in most records, active means well fitted inhibition curve with a large enough effect; inconclusive means small, poorly fitted or top-dose-only effect; inactive means flat fitted curve, though single readings scatter.

Tests used:
[1] = biological target: Ubiquitin carboxyl-terminal hydrolase 1 (Homo sapiens) (UniProt O94782); assay: Inhibitors of USP1/UAF1: Pilot qHTS (AID 504865); further: nearly all actives have a fitted effect of over 35% in size
Chain of Ubiquitin carboxyl-terminal hydrolase 1 (Homo sapiens) (O94782 whole entry, looked up): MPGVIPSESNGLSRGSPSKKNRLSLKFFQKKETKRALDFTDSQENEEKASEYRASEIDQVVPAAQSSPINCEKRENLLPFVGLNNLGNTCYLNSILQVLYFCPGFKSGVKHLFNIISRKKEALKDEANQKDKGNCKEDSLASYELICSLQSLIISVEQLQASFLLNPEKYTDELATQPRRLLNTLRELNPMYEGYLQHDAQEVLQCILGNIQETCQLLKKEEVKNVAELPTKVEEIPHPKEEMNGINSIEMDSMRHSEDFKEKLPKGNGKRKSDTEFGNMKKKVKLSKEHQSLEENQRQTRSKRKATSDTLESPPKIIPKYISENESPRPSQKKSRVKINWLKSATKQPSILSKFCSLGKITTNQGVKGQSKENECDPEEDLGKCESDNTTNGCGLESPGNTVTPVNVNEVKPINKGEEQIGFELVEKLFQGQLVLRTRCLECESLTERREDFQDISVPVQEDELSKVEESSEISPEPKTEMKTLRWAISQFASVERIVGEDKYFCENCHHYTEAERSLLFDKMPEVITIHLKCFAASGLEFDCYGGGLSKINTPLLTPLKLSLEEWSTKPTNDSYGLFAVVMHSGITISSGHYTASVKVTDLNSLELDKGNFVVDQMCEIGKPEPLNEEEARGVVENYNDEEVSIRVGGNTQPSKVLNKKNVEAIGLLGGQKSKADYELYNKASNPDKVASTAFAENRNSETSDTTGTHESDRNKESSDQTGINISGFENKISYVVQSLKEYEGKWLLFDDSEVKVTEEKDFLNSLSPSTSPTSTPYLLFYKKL
How it was run: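 USP1/UAF1 complex at 1 nM preincubated 15 min at room temperature with compound, then Ub-Rho substrate added at 150 nM final. Fluorescence (480/540 nm) read kinetically in 50 mM HEPES pH 7.8, 0.5 mM EDTA, 1 mM TCEP, 0.1 mg/ml BSA, 0.01% Tween-20.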

AA1029 = assay: qHTS profiling for inhibitors of Plasmodium falciparum proliferation (AID 504749); further: nearly all actives have a fitted effect of over 60% in size; conditions: P. falciparum in erythrocytes, SYBR Green DNA, 72 h; series mostly up to 28.7 µM
How it was run: (§1)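 Each compound contacts P. falciparum-infected red blood cells for 72 h at 37 C; lysis buffer (Tris, EDTA, saponin, Triton X, SYBR Green I) is added and fluorescence measured next morning; values normalized to controls.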

CP211 = assay: as above; conditions: P. falciparum in erythrocytes, SYBR Green DNA, 72 h; series mostly up to 28.7 µM
How it was run: as §1

CP215 = assay: as above; conditions: P. falciparum in erythrocytes, SYBR Green DNA, 72 h; series mostly up to 28.7 µM
How it was run: as §1

CP217 = assay: as above; conditions: P. falciparum in erythrocytes, SYBR Green DNA, 72 h; series mostly up to 28.7 µM
How it was run: as §1

CP260 = assay: as above; conditions: P. falciparum in erythrocytes, SYBR Green DNA, 72 h; series mostly up to 28.7 µM
How it was run: as §1

CP297 = assay: as above; conditions: P. falciparum in erythrocytes, SYBR Green DNA, 72 h; series mostly up to 28.7 µM
How it was run: as §1

CP315 = assay: as above; conditions: P. falciparum in erythrocytes, SYBR Green DNA, 72 h; series mostly up to 28.7 µM
How it was run: as §1

CP335 = assay: as above; conditions: P. falciparum in erythrocytes, SYBR Green DNA, 72 h; series mostly up to 28.7 µM
How it was run: as §1

DIV14 = assay: as above; conditions: P. falciparum in erythrocytes, SYBR Green DNA, 72 h; series mostly up to 28.7 µM
How it was run: as §1

DIV17 = assay: as above; conditions: P. falciparum in erythrocytes, SYBR Green DNA, 72 h; series mostly up to 28.7 µM
How it was run: as §1

FAB9 = assay: as above; conditions: P. falciparum in erythrocytes, SYBR Green DNA, 72 h; series mostly up to 28.7 µM
How it was run: as §1

ICS = assay: as above; conditions: P. falciparum in erythrocytes, SYBR Green DNA, 72 h; series mostly up to 28.7 µM
How it was run: as §1

JCK = assay: as above; conditions: P. falciparum in erythrocytes, SYBR Green DNA, 72 h; series mostly up to 28.7 µM
How it was run: as §1

N140 = assay: as above; conditions: P. falciparum in erythrocytes, SYBR Green DNA, 72 h; series mostly up to 28.7 µM
How it was run: as §1

PC15 = assay: as above; conditions: P. falciparum in erythrocytes, SYBR Green DNA, 72 h; series mostly up to 28.7 µM
How it was run: as §1

TAB113 = assay: as above; conditions: P. falciparum in erythrocytes, SYBR Green DNA, 72 h; series mostly up to 28.7 µM
How it was run: as §1

TAB165 = assay: as above; conditions: P. falciparum in erythrocytes, SYBR Green DNA, 72 h; series mostly up to 28.7 µM
How it was run: as §1

W2 = assay: as above; conditions: P. falciparum in erythrocytes, SYBR Green DNA, 72 h; series mostly up to 28.7 µM
How it was run: as §1

[2] = biological target: Tyrosyl-DNA phosphodiesterase 1 (Homo sapiens) (UniProt Q9NUW8); assay: Confirmation Assay for Inhibitors of Tyrosyl-DNA Phosphodiesterase (TDP1) (AID 489007); conditions: recombinant human TDP1 enzymatic activity, dose-response; further: nearly all actives have a fitted effect of over 40% in size
Chain of Tyrosyl-DNA phosphodiesterase 1 (Homo sapiens) (Q9NUW8 whole entry, looked up): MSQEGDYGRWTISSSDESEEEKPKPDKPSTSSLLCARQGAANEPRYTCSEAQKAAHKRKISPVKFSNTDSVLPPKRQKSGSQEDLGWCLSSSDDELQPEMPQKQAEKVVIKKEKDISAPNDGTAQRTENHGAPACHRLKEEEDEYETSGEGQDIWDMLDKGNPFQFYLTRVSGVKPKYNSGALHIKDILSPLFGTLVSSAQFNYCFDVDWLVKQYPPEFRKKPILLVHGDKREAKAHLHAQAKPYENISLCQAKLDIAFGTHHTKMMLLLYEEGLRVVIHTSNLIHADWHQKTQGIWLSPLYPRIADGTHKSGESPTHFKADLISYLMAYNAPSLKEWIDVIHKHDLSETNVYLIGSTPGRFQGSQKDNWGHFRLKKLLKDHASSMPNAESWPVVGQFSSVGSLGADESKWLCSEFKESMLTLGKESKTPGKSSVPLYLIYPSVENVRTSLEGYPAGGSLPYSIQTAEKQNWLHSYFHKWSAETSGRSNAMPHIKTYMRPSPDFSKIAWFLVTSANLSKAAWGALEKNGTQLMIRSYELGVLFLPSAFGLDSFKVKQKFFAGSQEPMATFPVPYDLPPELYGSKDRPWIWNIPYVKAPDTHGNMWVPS
How it was run: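 AlphaScreen assay of tyrosine-FITC cleavage from a biotinylated DNA substrate (15 nM) by E. coli-expressed human Tdp1 (1 nM). Sequence: compound preincubation 15 min, reaction 5 min, bead detection 10 min, all at room temperature. No-enzyme wells give maximum signal.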
Potency means the concentration at half of the fitted maximal effect.

CCCCC/C(C=O)=C/c1ccccc1
Potency [1]: inactive
Potency (AA1029): inactive
Potency (CP211): inactive
Potency (CP215): inactive
Potency (CP217): inactive
Potency (CP260): inactive
Potency (CP297): inactive
Potency (CP315): inactive
Potency (CP335): inactive
Potency (DIV14): inactive
Potency (DIV17): inactive
Potency (FAB9): inactive
Potency (ICS): inactive
Potency (JCK): inactive
Potency (N140): inactive
Potency (PC15): inactive
Potency (TAB113): inactive
Potency (TAB165): inactive
Potency (W2): inactive

CC(=O)NC[C@@H]1CN(c2ccc(N3CCOCC3)c(F)c2)C(=O)O1
Potency [1]: inactive
Potency (AA1029): inactive
Potency (CP211): inactive
Potency (CP215): inactive
Potency (CP217): inactive
Potency (CP260): inactive
Potency (CP297): inactive
Potency (CP315): inactive
Potency (CP335): inactive
Potency (DIV14): inactive
Potency (DIV17): inactive
Potency (FAB9): inactive
Potency (ICS): inactive
Potency (JCK): inactive
Potency (N140): inactive
Potency (PC15): inactive
Potency (TAB113): inactive
Potency (TAB165): inactive
Potency (W2): inactive

O=C(O)Cc1ccc(NC(=O)C2CC=CCC2C(=O)O)cc1 (stereo not given)
Potency [2]: 14.1 µM (active)

O=C(N/N=C/c1ccc2c(c1)OCO2)c1cc2ccccc2o1
Potency [2]: 12.6 µM (active)

COc1ccc(-c2nc3c(c(SCC(=O)Nc4ccc(C(=O)O)cc4)n2)Cc2ccccc2O3)cc1
Potency [2]: 1.62 µM (active)

C=C[C@H]1CN2CCC1C[C@H]2[C@H](O)c1ccnc2ccc(OC)cc12 (stereo not given in full)
Potency (AA1029): 0.891 µM (active)
Potency (CP211): 1.35 µM (active)
Potency (CP215): 1.2 µM (active)
Potency (CP217): 2.82 µM (active)
Potency (CP260): 0.708 µM (active)
Potency (CP297): 1.69 µM (active)
Potency (CP315): 1.69 µM (active)
Potency (CP335): 0.849 µM (active)
Potency (DIV14): 0.757 µM (active)
Potency (DIV17): 0.757 µM (active)
Potency (FAB9): 0.794 µM (active)
Potency (ICS): 0.282 µM (active)
Potency (JCK): 10 µM (active)
Potency (N140): 0.631 µM (active)
Potency (PC15): 0.447 µM (active)
Potency (TAB113): 0.708 µM (active)
Potency (TAB165): 1.12 µM (active)
Potency (W2): 0.338 µM (active)

OCCN1CC(O)C(O)C(O)C1CO (stereo not given)
Potency [1]: inactive
Potency (AA1029): inactive
Potency (CP211): inactive
Potency (CP215): inactive
Potency (CP217): inactive
Potency (CP260): inactive
Potency (CP297): inactive
Potency (CP315): inactive
Potency (CP335): inactive
Potency (DIV14): inactive
Potency (DIV17): inactive
Potency (FAB9): inactive
Potency (ICS): inactive
Potency (JCK): inactive
Potency (N140): inactive
Potency (PC15): inactive
Potency (TAB113): inactive
Potency (TAB165): inactive
Potency (W2): inactive

CC(=O)N[C@H]1[C@H](O[C@@H]2c3ccc(c(Cl)c3)Oc3cc4cc(c3O[C@@H]3O[C@H](CO)[C@@H](O)[C@H](O)C3C)Oc3ccc(cc3Cl)C[C@H]3NC(=O)[C@@H](N)c5ccc(O)c(c5)Oc5cc(O)cc(c5)[C@H](NC3=O)C(=O)N[C@H]4C(=O)N[C@H]3C(=O)N[C@@H]2C(=O)N[C@@H](C(=O)O)c2cc(O)cc(O[C@H]4O[C@H](CO)[C@@H](O)C(O)[C@@H]4O)c2-c2cc3ccc2O)O[C@H](CO)[C@@H](O)[C@@H]1O (stereo not given in full)
Potency (AA1029): inactive
Potency (CP211): inactive
Potency (CP215): inactive
Potency (CP217): inactive
Potency (CP260): inactive
Potency (CP297): inactive
Potency (CP315): inactive
Potency (CP335): inactive
Potency (DIV14): inactive
Potency (DIV17): inactive
Potency (FAB9): inactive
Potency (ICS): inactive
Potency (JCK): inactive
Potency (N140): inactive
Potency (PC15): inactive
Potency (TAB113): inactive
Potency (TAB165): inactive
Potency (W2): inactive

C/C1=C2/[N-]C(C(CC(N)=O)[C@@]2(C)CCC(=O)NCC(C)OP(=O)([O-])O[C@H]2[C@@H](O)[C@@H](n3cnc4cc(C)c(C)cc43)O[C@@H]2CO)[C@]2(C)N=C(/C(C)=C3N=C(/C=C4N=C1C(CCC(N)=O)C\4(C)C)[C@@H](CCC(N)=O)[C@]\3(C)CC(N)=O)[C@@H](CCC(N)=O)[C@]2(C)CC(N)=O.CC(=O)O.[Co] (stereo not given in full)
Potency [1]: 56.2 µM (active)
Potency (AA1029): inactive
Potency (CP211): inactive
Potency (CP215): inactive
Potency (CP217): inactive
Potency (CP260): inactive
Potency (CP297): inactive
Potency (CP315): inactive
Potency (CP335): inactive
Potency (DIV14): inactive
Potency (DIV17): inactive
Potency (FAB9): inactive
Potency (ICS): inactive
Potency (JCK): inactive
Potency (N140): inactive
Potency (PC15): inactive
Potency (TAB113): inactive
Potency (TAB165): inactive
Potency (W2): 0.601 µM (active)

O=C(O)CC(O)CC(O)/C=C/c1c(C2CC2)nc2ccccc2c1-c1ccc(F)cc1 (stereo not given)
Potency [1]: inactive
Potency (AA1029): inactive
Potency (CP211): inactive
Potency (CP215): inactive
Potency (CP217): inactive
Potency (CP260): inactive
Potency (CP297): inactive
Potency (CP315): inactive
Potency (CP335): inactive
Potency (DIV14): inactive
Potency (DIV17): inactive
Potency (FAB9): inactive
Potency (ICS): inactive
Potency (JCK): inactive
Potency (N140): inactive
Potency (PC15): inactive
Potency (TAB113): inactive
Potency (TAB165): inactive
Potency (W2): inactive

CN1[C@@H]2CC[C@@H]1CC(OC(=O)[C@H](CO)c1ccccc1)C2 (stereo not given in full)
Potency (AA1029): inactive
Potency (CP211): inactive
Potency (CP215): inactive
Potency (CP217): inactive
Potency (CP260): inactive
Potency (CP297): inactive
Potency (CP315): inactive
Potency (CP335): inactive
Potency (DIV14): inactive
Potency (DIV17): inactive
Potency (FAB9): inactive
Potency (ICS): inactive
Potency (JCK): 15.8 µM (active)
Potency (N140): inactive
Potency (TAB165): inactive
Potency (W2): inactive

CC1(C)OC[C@@H]2O[C@@]3(C(=O)O)OC(C)(C)O[C@@H]3[C@@H]2O1
Potency [1]: inactive
Potency (AA1029): inactive
Potency (CP211): inactive
Potency (CP215): inactive
Potency (CP217): inactive
Potency (CP260): inactive
Potency (CP297): inactive
Potency (CP315): inactive
Potency (CP335): inactive
Potency (DIV14): inactive
Potency (DIV17): inactive
Potency (FAB9): inactive
Potency (ICS): inactive
Potency (JCK): inactive
Potency (N140): inactive
Potency (PC15): inactive
Potency (TAB113): inactive
Potency (TAB165): inactive

C=CC1CN2CCC1CC2[C@@H](O)c1ccnc2ccc(OC)cc12 (stereo not given in full)
Potency (AA1029): 0.282 µM (active)
Potency (CP211): 0.675 µM (active)
Potency (CP215): 0.478 µM (active)
Potency (CP217): 0.501 µM (active)
Potency (CP260): 0.355 µM (active)
Potency (CP297): 0.757 µM (active)
Potency (CP315): 0.953 µM (active)
Potency (CP335): 0.338 µM (active)
Potency (DIV14): 0.213 µM (active)
Potency (DIV17): 0.135 µM (active)
Potency (FAB9): 0.0794 µM (active)
Potency (ICS): 0.0891 µM (active)
Potency (JCK): 2 µM (active)
Potency (N140): 0.316 µM (active)
Potency (PC15): 0.0891 µM (active)
Potency (TAB113): 0.355 µM (active)
Potency (TAB165): 0.251 µM (active)
Potency (W2): 0.19 µM (active)

CC(O)C(N)C(=O)O (stereo not given)
Potency [1]: inactive
Potency (AA1029): inactive
Potency (CP211): inactive
Potency (CP215): inactive
Potency (CP217): inactive
Potency (CP260): inactive
Potency (CP297): inactive
Potency (CP315): inactive
Potency (CP335): inactive
Potency (DIV14): inactive
Potency (DIV17): inactive
Potency (FAB9): inactive
Potency (ICS): inactive
Potency (JCK): inactive
Potency (N140): inactive
Potency (PC15): inactive
Potency (TAB113): inactive
Potency (TAB165): inactive
Potency (W2): inactive
